ERp5 inh: inhibitors of ERp5-driven insulin aggregation, primary screen, biochemical, turbidity, absorbance 650 nm, single point. inhibition, % at 9.99 µM. AID 651711, 2012. actives 0.05% (n = 350,000). 90 min;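 active means mean replicate inhibition above about 25%, with every replicate also reaching it, limit read from the data, passing the limit was not always enough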
Target sequence (Q15084 whole entry, looked up): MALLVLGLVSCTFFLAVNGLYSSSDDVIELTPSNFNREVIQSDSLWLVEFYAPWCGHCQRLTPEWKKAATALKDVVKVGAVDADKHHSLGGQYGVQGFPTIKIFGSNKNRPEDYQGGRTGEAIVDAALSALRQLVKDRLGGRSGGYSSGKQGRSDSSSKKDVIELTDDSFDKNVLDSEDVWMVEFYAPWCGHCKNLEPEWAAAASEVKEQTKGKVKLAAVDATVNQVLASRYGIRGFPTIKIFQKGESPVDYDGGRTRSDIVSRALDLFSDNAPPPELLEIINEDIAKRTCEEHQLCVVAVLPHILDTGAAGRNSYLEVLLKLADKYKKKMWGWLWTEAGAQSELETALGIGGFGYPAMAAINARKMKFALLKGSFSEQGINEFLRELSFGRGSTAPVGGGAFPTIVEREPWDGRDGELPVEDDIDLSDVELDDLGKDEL
CendR NRP1 mod: modulators of CendR peptide binding to NRP-1, primary screen, biochemical, fluorescence polarization, uHTS. Neuropilin-1 (Homo sapiens), O14786. AID 602438, 2012. inhibition, % at 25 µM. actives 0.85% (n = 360,000). FAM-RPARPAR peptide binding to NRP-1;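 active means inhibition or corrected inhibition above about 18%, plus a signal ratio from 0.5 to 1.5, limit read from the data, passing the limit was not always enough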
PglD inh: C. jejuni PglD acetyltransferase inhibitors, primary screen, biochemical, DTNB colorimetric, single point; UDP-N-acetylbacillosamine N-acetyltransferase PglD (Campylobacter jejuni); purified PglD enzyme, DTNB colorimetric CoA detection; inhibition, % at 12.5 µM; actives 0.098% (n = 360,000); in the data active means inhibition above about 16%, passing the limit was not always enough
ARNT TACC3 PPI: disruptors of ARNT/TACC3 protein interaction, primary screen, biochemical, AlphaScreen, single concentration; actives 0.66% (n = 390,000); AlphaScreen His-ARNT PAS-B/GST-TACC3 binding, luminescence; TACC3 fragment carries E629A point mutation; AID 623870, 2012; inhibition, % at 9.99 µM;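 active means mean inhibition of replicates at least 50% and at least half of replicates each reaching 50%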;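 further: 0% = complete ARNT plus TACC3 wells and 100% = ARNT alone without TACC3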
PDI turbidity: inhibitors of human PDI, primary screen, biochemical, turbidity, single point, plate reader; actives 0.052% (n = 350,000); inhibition, % at 10 µM; AID 588391, 2011; PDI insulin aggregation turbidity, A650, 90 min; Protein disulfide-isomerase (Homo sapiens), P07237;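 active means mean inhibition across replicates of 30% or more, whatever share of single replicates reach that level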
ALR inh: inhibitors of human ALR sulfhydryl oxidase, primary screen, biochemical, H2O2 detection, HRP-luminol luminescence, single point; FAD-linked sulfhydryl oxidase ALR (Homo sapiens), P55789; inhibition, % (concentration not given with the values); purified ALR, DTT oxidation; actives 3.8% (n = 290,000);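 active means mean replicate inhibition above about 79%, with every replicate also reaching it, limit read from the data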
Target sequence (P55789 whole entry, looked up): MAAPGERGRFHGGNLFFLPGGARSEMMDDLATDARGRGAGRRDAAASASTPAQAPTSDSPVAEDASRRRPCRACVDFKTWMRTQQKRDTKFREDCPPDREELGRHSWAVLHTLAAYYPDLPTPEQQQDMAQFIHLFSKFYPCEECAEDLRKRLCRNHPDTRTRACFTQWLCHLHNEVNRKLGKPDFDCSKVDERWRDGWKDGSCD
* marks the source's active call; other numbers are inactive results; nt = not tested or not shown. The entries come from a sample that favours hits as a whole.

SMILES	ERp5 inh	CendR NRP1 mod	PglD inh	ARNT TACC3 PPI	PDI turbidity	ALR inh
CCOc1ccc(N(CC(=O)NCCSc2ccccn2)S(C)(=O)=O)cc1	nt	12	4	-1	8	-2
Cc1cc(C(=O)Nc2nnc(-c3ccccc3)s2)no1	nt	15	-5	-4	17	93*
O=C(C[C@H]1C[C@@H]2c3cc(NC(=O)NC4CCCC4)ccc3O[C@@H]2[C@H](CO)O1)NCCc1ccccc1	-3	nt	-1	-22	nt	nt
CC1CCCN(C(=O)CCCNC(=O)c2ccc(Cl)cc2)C1 (stereo unspecified)	1	15	-5	0	-2	-9
COc1cc(/C=C/C2=NC(=O)C(C)(C)O2)ccc1O	nt	nt	nt	nt	nt	99*
COc1ccc(CCn2c(N3CCOCC3)nc3c2c(=O)[nH]c(=O)n3C)cc1	nt	-5	0	-4	13	99*
CCc1c(C)nc(SCc2cccnc2)[nH]c1=O	nt	-2	-4	24	-3	99*
O=C(Nc1ccc(Cl)cc1)N1C[C@@H]2[C@H](c3ccccc31)[C@@H](CO)N2C(=O)C1CC1	2	nt	2	-4	nt	nt
CCCN(Cc1ccc(N(C)C)cc1)CC1CC1	nt	0	-2	1	-1	30
CCOc1ccc(N2CC(C(=O)Nc3ccccc3N3CCCC3)CC2=O)cc1 (stereo unspecified)	-1	3	-2	3	10	94*
C[C@@H]1CN([C@@H](C)CO)C(=O)c2cc(NC(=O)Nc3cccc4ccccc34)ccc2O[C@@H]1CN(C)Cc1ccc(C(=O)O)cc1	5	nt	-8	-2	nt	nt
O=c1c(O[C@H]2O[C@@H](CO)[C@H](O)[C@@H](O)[C@@H]2O)c(-c2ccc(O)cc2)oc2cc(O)cc(O)c12	4	4	0	-1	63*	87*
COCCCNC(=S)Nc1ccc(N2CCCCC2)cc1	-6	6	10	4	-1	98*
COc1ccc(CNC(=O)CSc2nc3ccc(N)cc3s2)cc1	nt	-10	nt	-1	-3	98*
COc1cccc(C2NC(CC(C)C)(C(=O)O)C3C(=O)N(Cc4ccccc4)C(=O)C23)c1O (stereo unspecified)	3	0	-4	0	1	48
CC(C)c1ccc(CNc2ccc(N3CCOCC3)cc2)cc1	nt	-15	-1	41	2	99*
Cc1onc(-c2c(Cl)cccc2Cl)c1C(=O)c1c[nH]c(C(=O)NCCCN2CCOCC2)c1	nt	23*	-3	-2	2	1
O=C1C(Cl)=C(NCC2CCCO2)C(=O)N1c1ccccc1 (stereo unspecified)	nt	-8	3	0	-3	0
O=C(COc1c(Br)cc(Br)c2cccnc12)N1CCCCC1	3	1	nt	11	-3	-12
Cc1cc(C)nc(Sc2ccc([N+](=O)[O-])cc2[N+](=O)[O-])n1	nt	-5	nt	-5	-6	-15
CCOC(=O)c1ccccc1NC(=O)COc1ccccc1	nt	-3	-2	-10	-7	97*
COc1cc(OC)c(NC(C)C(=O)N2CCCC2)cc1Cl (stereo unspecified)	-3	3	-1	-2	0	79*
CCc1cc(=O)oc2c(CN3CCN(C)CC3)c(O)ccc12	3	-17	1	-10	1	-3
COc1ccc(N2C(=O)CSC2c2ccccc2)cc1 (stereo unspecified)	0	2	9	-22	3	97*
COc1ccccc1N1C(=N)S/C(=C\c2ccc(-c3ccccc3C(=O)O)o2)C1=O	-1	-144	nt	17	7	98*
SMILES	ERp5 inh	CendR NRP1 mod	PglD inh	ARNT TACC3 PPI	PDI turbidity	ALR inh
Cc1cc(C)cc(NC(=S)Nc2cccc3ccccc23)c1	-25	10	-1	9	-5	-16
COc1cnc(-c2ccccn2)nc1Sc1ccc(F)cc1	3	8	nt	46*	0	5
COc1cccc(CN(C)C[C@@H]2OCc3ccccc3-c3c(n(C)c4ccccc34)C(=O)N([C@H](C)CO)C[C@H]2C)c1	-7	nt	nt	nt	nt	nt
CCN(CC)CCn1c2c(c(SCC(=O)Nc3cccc(C(C)=O)c3)nc1=O)CCCC2	-1	-1	0	nt	-4	nt
CC(C)(C)OC(=O)[C@H](Cc1ccccc1)NC(=O)c1nc[nH]c1C(=O)N1CCN(C(=O)OC(C)(C)C)CC1	3	27*	-2	8	-3	-1
N#Cc1c(NC(=O)CSc2n[nH]c(N)n2)oc(-c2ccccc2)c1-c1ccccc1	nt	14	-4	-20	5	79*
O=C(Nc1cccs1)Nc1ccccc1Cl	nt	-3	nt	21	-11	89*
C[C@@H]1CN([C@H](C)CO)C(=O)c2cccc(NC(=O)Nc3cccc4ccccc34)c2O[C@@H]1CN(C)C	9	nt	nt	nt	nt	nt
COCCNC(=O)C[C@H]1C=C[C@H](NS(=O)(=O)c2ccc(C)cc2)[C@H](CO)O1	1	nt	-6	-10	nt	nt
Cc1c(CC(=O)O)c(=O)oc2cc(OCc3nn[nH]n3)ccc12	nt	9	-1	-5	9	2
COCC(=O)N1CC2(C1)[C@H](c1ccccc1)[C@H](CO)N2Cc1ccccc1OC	5	nt	nt	nt	nt	nt
COc1ccc(CNC(=O)CN2C(=O)C3C4C=CC(C4)C3C2=O)cc1 (stereo unspecified)	0	-10	nt	-1	2	-6
CCCNc1ncc2c(=O)[nH][nH]c(=O)c2n1	7	1	-6	81*	-4	nt
N=c1c2c(n(Cc3ccc(F)cc3)c3c1CCC3)CCCC2	-2	24*	nt	-2	-2	-3
C[C@@H]1CN([C@@H](C)CO)S(=O)(=O)c2ccc(/C=C/c3ccccc3)cc2O[C@@H]1CN(C)C(=O)c1ccccc1	nt	nt	-1	20	nt	nt
O=C(NC1CCCC1)C1CCCN(S(=O)(=O)c2cnc[nH]2)C1 (stereo unspecified)	2	5	2	-6	1	96*
O=C(N/N=C/c1cc(Br)c(O)c(Br)c1O)c1cccnc1	8	-14	0	70*	-2	42
CC(=O)N(C)C[C@H]1Oc2ncc(-c3cccc(C#N)c3)cc2C(=O)N([C@H](C)CO)C[C@H]1C	-6	nt	-1	-10	nt	nt

Screens (PubChem BioAssay)
